Drawing on PubChem BioAssay (NCATS), this text covers Potency for 13 compounds.

Results filed as inconclusive are left out. Active and inactive are the calls of the source. Calls come from the whole dose curve; as a rule, active = well fitted inhibition curve with a large enough effect; inconclusive = small, poorly fitted or top-dose-only effect; inactive = flat fitted curve, though single readings scatter.

What all share (assay): qHTS profiling for inhibitors of Plasmodium falciparum proliferation (AID 504749); note: nearly all actives have a fitted effect of over 60% in size
What all share (settings): P. falciparum in erythrocytes, SYBR Green DNA, 72 h; series mostly up to 28.7 µM
A general note: In qHTS, concentration-response curves come from the screen itself.

In assay [1] the test system is CP211. The procedure, abridged: (§1)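 P. falciparum-infected erythrocytes (0.3% parasitemia, 2.5% hematocrit) incubated with compound 72 h at 37 C, 5% CO2. Parasite DNA detected by SYBR Green after lysis, overnight at room temperature; normalised to 0.29 uM artemisinin and DMSO.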
For assay [2], the system named is CP215. The method in brief:
as §1

Assay [3] has as its system CP217. The procedure, abridged: as §1
The subject of assay [4] is CP237. The method in brief:
as §1

Assay [5] deals with CP238. The method in brief:
as §1

Assay [6] relates to CP247. The method in brief:
as §1

The subject of assay [7] is CP250. The method in brief: as §1
Assay [8] deals with CP252. The procedure, abridged:
as §1

The subject of assay [9] is CP256. The method in brief: as §1
Assay [10] has as its system CP260. The procedure, abridged:
as §1

In assay [11] the test system is CP262. The procedure, abridged:
as §1

For assay [12], the system named is CP265. The procedure, abridged: as §1
Assay [13] concerns CP266. The procedure, abridged:
as §1

The subject of assay [14] is CP268. The procedure, abridged:
as §1

Assay [15] relates to CP269. The procedure, abridged:
as §1

The test system of assay [16] is CP286. The method in brief: as §1
For assay [17], the system named is CP291. The method in brief:
as §1

The subject of assay [18] is CP297. The procedure, abridged: as §1
Assay [19] deals with CP305. The method in brief: as §1
Assay [20] deals with CP315. The procedure, abridged:
as §1
Potency is the fitted concentration of half-maximal effect.

As for `CN(CCOc1ccc(CC2SC(=O)NC2=O)cc1)c1ccccn1` (stereo not given), the Potency entry in assay [1], in assay [2], in [3], in assay [4], in assay [5] and in [6] was “inactive” throughout. The Potency entry in assay [7], in assay [8], in assay [9], in [10], in assay [11] and in assay [12] was “inactive” throughout. Moreover, the Potency result in assay [13], in assay [14], in [15], in assay [16], in assay [17] and in assay [18] was “inactive” each time. The Potency entry in assay [19] and in [20] was “inactive” each time.
Consider `CN1CCN(c2c(F)cc3c(=O)c(C(=O)O)cn(CCF)c3c2F)CC1`, for which the Potency result in assay [1], in assay [2], in [3], in assay [4], in assay [5] and in assay [6] was “inactive” each time. The Potency entry in [7], in assay [8], in [9], in [10], in [11] and in [12] was “inactive” in each case. Also, the Potency result in assay [13], in assay [14], in [15], in assay [16], in [17] and in [18] was “inactive” each time. Also, the Potency result in [19] and in assay [20] was “inactive” throughout.
Consider `CCN(C)C(=O)Oc1cccc([C@H](C)N(C)C)c1`, for which the Potency result in assay [1], in assay [2], in [3], in assay [4], in assay [5] and in [6] was “inactive” throughout. Also, the Potency entry in [7], in assay [8], in assay [9], in assay [10], in assay [11] and in assay [12] was “inactive” in each case. The Potency result in assay [13], in assay [14], in [15], in [16], in [17] and in [18] was “inactive” throughout. The Potency result in assay [19] and in assay [20] was “inactive” in each case.
Regarding `CC[C@H](NC(C)C)[C@H](O)c1ccc(O)c2[nH]c(=O)ccc12`, the Potency result in assay [1], in [2], in assay [3], in assay [4], in assay [5] and in [6] was “inactive” throughout. Moreover, the Potency result in [7], in assay [8], in assay [9], in assay [10], in assay [11] and in assay [12] was “inactive” in each case. Also, the Potency result in assay [13], in assay [14], in [15], in assay [16], in assay [17] and in [18] was “inactive” throughout. Moreover, the Potency entry in [19] and in [20] was “inactive” in each case.
Turning to `N=C(N)c1ccc(OCCCCCOc2ccc(C(=N)N)cc2)cc1`, the Potency is 849 nM (active) in [1]; 1070 nM (active) in assay [2]; 2240 nM (active) in assay [3]; 251 nM (active) in assay [4]; 2240 nM (active) in assay [5]; 1120 nM (active) in assay [6]. Also, the Potency was 2510 nM (active) in assay [7]; 2000 nM (active) in assay [8]; 501 nM (active) in [9]; 2000 nM (active) in assay [10]; 757 nM (active) in assay [11]; 2820 nM (active) in [12]. In addition, the Potency in assay [13] is 1690 nM (active); in assay [14], 1350 nM (active); in assay [15], 536 nM (active); in assay [16], 1120 nM (active); in [17], 1200 nM (active); in assay [18], 601 nM (active). In addition, the figures for the Potency in assay [19] and in assay [20] were 536 nM (active) and 1350 nM (active), respectively.
With `Cc1nnc(NS(=O)(=O)c2ccc(N)cc2)s1`, the Potency result in [1], in assay [2], in [3], in assay [4], in assay [5] and in assay [6] was “inactive” each time. Further, the Potency entry in assay [7], in [8], in assay [9], in [10], in [11] and in assay [12] was “inactive” in each case. Further, the Potency entry in [13], in assay [14], in [15], in [16], in assay [17] and in [18] was “inactive” throughout. Also, the Potency entry in assay [19] and in assay [20] was “inactive” throughout.
Turning to `CCOCC(O)COc1ccc(NC(=O)CC[S+](C)C)cc1` (stereo not given), the Potency result in assay [1], in assay [2], in assay [3], in [4], in [5] and in assay [6] was “inactive” in each case. Also, the Potency entry in assay [7], in assay [8], in assay [9], in assay [10], in [11] and in assay [12] was “inactive” in each case. The Potency entry in [13], in [14], in [15], in assay [16], in [17] and in assay [18] was “inactive” in each case. Moreover, the Potency entry in [19] and in assay [20] was “inactive” throughout.
`O=NN(CCCl)C(=O)NC1CCCCC1`: the Potency result in assay [1], in assay [2], in assay [3], in assay [4], in assay [5] and in [6] was “inactive” each time. Moreover, the Potency result in assay [7], in [8], in assay [9], in assay [10], in assay [11] and in [12] was “inactive” each time. Besides, the Potency result in assay [13], in [14], in assay [15], in assay [16], in assay [17] and in assay [18] was “inactive” each time. In addition, the Potency entry in assay [19] and in assay [20] was “inactive” throughout.
For the compound `O=P(O)(O)C(O)(Cc1cccnc1)P(=O)(O)O`, the Potency result in assay [1], in [2], in [3], in [4], in assay [5] and in assay [6] was “inactive” each time. Further, the Potency entry in [7], in [8], in assay [9], in [10], in [11] and in assay [12] was “inactive” in each case. The Potency entry in [13], in assay [14], in assay [15], in assay [16], in assay [17] and in [18] was “inactive” throughout. For the same compound, the Potency result in assay [19] and in [20] was “inactive” in each case.
On to `CC1=NN(c2ccccc2)C(=O)C1`, for which the Potency result in assay [1], in assay [2], in [3], in assay [4], in assay [5] and in assay [6] was “inactive” throughout. The Potency entry in [7], in [8], in [9], in [10], in [11] and in [12] was “inactive” each time. The Potency result in assay [13], in assay [14], in assay [15], in assay [16], in [17] and in assay [18] was “inactive” throughout. Moreover, the Potency result in [19] and in assay [20] was “inactive” each time.
In the case of `N[C@@H](C(=O)N[C@@H]1C(=O)N2C(C(=O)O)=C(Cl)CS[C@H]12)c1ccccc1`, the Potency entry in assay [1], in assay [2], in assay [3], in assay [4], in assay [5] and in assay [6] was “inactive” throughout. The Potency result in assay [7], in [8], in assay [9], in [10], in assay [11] and in assay [12] was “inactive” each time. Further, the Potency entry in assay [13], in assay [14], in assay [15], in assay [16], in assay [17] and in [18] was “inactive” each time. Moreover, the Potency result in assay [19] and in [20] was “inactive” in each case.
With `COc1ncnc(NS(=O)(=O)c2ccc(N)cc2)c1OC`, the Potency result in assay [1], in assay [2], in assay [3], in assay [4], in [5] and in [6] was “inactive” in each case. Also, the Potency result in assay [7], in [8], in assay [9], in [10], in assay [11] and in [12] was “inactive” in each case. The Potency entry in [13], in [14], in assay [15], in assay [16], in [17] and in assay [18] was “inactive” throughout. Also, the Potency result in assay [19] and in assay [20] was “inactive” each time.
As to `CCc1cc(C(N)=S)ccn1`, the Potency result in assay [1], in assay [2], in [3], in assay [4], in assay [5] and in assay [6] was “inactive” throughout. Further, the Potency result in [7], in [8], in assay [9], in assay [10], in [11] and in assay [12] was “inactive” throughout. In addition, the Potency entry in assay [13], in assay [14], in assay [15], in assay [16], in assay [17] and in assay [18] was “inactive” in each case. Further, the Potency entry in [19] and in assay [20] was “inactive” throughout.
